Source: PubChem BioAssay (NCI)
Compounds without any hit were thinned out: in the full panel of roughly 83,000, 20% have a hit.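 96-well plates, one dose, 48 hours. Percent growth reported; active if below 10.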 Activity calls are given as the source filed them.

Experiments:
Assay in all cases: NCI-60 one-dose screen, 48 h (100 = growth as untreated, 0 = no growth, -100 = all killed)
Conditions in all cases: 10 µM unless noted
DU-145 prostate = system: DU-145 prostate
K-562 leukemia = system: K-562 leukemia
MALME-3M melanoma = system: MALME-3M melanoma
MDA-MB-231 breast = system: MDA-MB-231 breast
RXF 393 renal = system: RXF 393 renal
SF-268 CNS = system: SF-268 CNS
SF-295 CNS = system: SF-295 CNS
SF-539 CNS = system: SF-539 CNS
UACC-257 melanoma = system: UACC-257 melanoma
M14 melanoma = system: M14 melanoma

Measured: growth

CN(C)c1ccc(O)c2c1CC1CC3C(N(C)C)C(=O)C(C(N)=O)=C(O)C3(O)C(=O)C1=C2O (stereo not given)
inactive: DU-145 prostate 49% | K-562 leukemia 45.2% | MALME-3M melanoma 46.8% | MDA-MB-231 breast 66.3% | RXF 393 renal 46.3% | SF-268 CNS 46.1% | SF-295 CNS 11.8% | SF-539 CNS 41.6% | UACC-257 melanoma 48.4% | M14 melanoma 42.1%

Nc1ccc2c(c1)Cc1cc(N)c(N)cc1-2
inactive: DU-145 prostate 108% | K-562 leukemia 97.3% | MALME-3M melanoma 95.8% | MDA-MB-231 breast 84% | RXF 393 renal 97.3% | SF-268 CNS 104% | SF-295 CNS 106% | SF-539 CNS 109% | UACC-257 melanoma 81% | M14 melanoma 102%

Cc1ccc(S(=O)(=O)CCCl)cc1
inactive: DU-145 prostate 112% | K-562 leukemia 95.6% | MALME-3M melanoma 117% | MDA-MB-231 breast 117% | RXF 393 renal 100% | SF-268 CNS 93.8% | SF-295 CNS 111% | SF-539 CNS 100% | UACC-257 melanoma 100% | M14 melanoma 104%

Nc1ccn(C2CC(N)C(CO)O2)c(=O)n1 (stereo not given)
inactive: DU-145 prostate 51.2% | K-562 leukemia 83.9% | MALME-3M melanoma 79.2% | MDA-MB-231 breast 94.4% | RXF 393 renal 128% | SF-268 CNS 102% | SF-295 CNS 82.4% | SF-539 CNS 76.3% | UACC-257 melanoma 96% | M14 melanoma 66.2%

COc1nc2ccccc2s1
inactive: DU-145 prostate 110% | K-562 leukemia 102% | MALME-3M melanoma 111% | MDA-MB-231 breast 115% | RXF 393 renal 118% | SF-268 CNS 101% | SF-295 CNS 113% | SF-539 CNS 90.7% | UACC-257 melanoma 84.8% | M14 melanoma 93.5%

CCC(=O)Oc1ccc2ccccc2c1
inactive: DU-145 prostate 113% | K-562 leukemia 107% | MALME-3M melanoma 93.7% | MDA-MB-231 breast 90.2% | RXF 393 renal 105% | SF-268 CNS 97.5% | SF-295 CNS 101% | SF-539 CNS 96.8% | UACC-257 melanoma 96.6% | M14 melanoma 92.2%

Nc1ncnc(Nc2ccccc2)n1
inactive: DU-145 prostate 120% | K-562 leukemia 98.8% | MALME-3M melanoma 124% | MDA-MB-231 breast 115% | RXF 393 renal 118% | SF-268 CNS 112% | SF-295 CNS 113% | SF-539 CNS 108% | UACC-257 melanoma 108% | M14 melanoma 106%

N#C/C(=C\c1ccc2c(c1)OCO2)c1ccccc1
inactive: DU-145 prostate 106% | K-562 leukemia 21.4% | MALME-3M melanoma 80.7% | MDA-MB-231 breast 66.8% | RXF 393 renal 83.6% | SF-268 CNS 86.4% | SF-295 CNS 71.3% | SF-539 CNS 80% | UACC-257 melanoma 85.8% | M14 melanoma 59%

CCCCCCCCCc1ccc(OC(C)=O)cc1
inactive: DU-145 prostate 103% | K-562 leukemia 101% | MALME-3M melanoma 103% | MDA-MB-231 breast 110% | RXF 393 renal 111% | SF-268 CNS 101% | SF-295 CNS 96.6% | SF-539 CNS 92.8% | UACC-257 melanoma 110% | M14 melanoma 99.5%

CCCCCCCCCCCCCC/C=C\C(CC(=O)O)C(=O)O (stereo not given)
inactive: DU-145 prostate 110% | K-562 leukemia 154% | MALME-3M melanoma 123% | MDA-MB-231 breast 102% | RXF 393 renal 117% | SF-268 CNS 103% | SF-295 CNS 110% | SF-539 CNS 108% | UACC-257 melanoma 107% | M14 melanoma 103%

O=c1[nH]c(=O)c2cc(Cl)cc(Cl)c2[nH]1
inactive: DU-145 prostate 136% | K-562 leukemia 106% | MALME-3M melanoma 116% | MDA-MB-231 breast 107% | RXF 393 renal 113% | SF-268 CNS 109% | SF-295 CNS 114% | SF-539 CNS 99.5% | UACC-257 melanoma 93% | M14 melanoma 102%

CCCCNC(=O)c1ccc(OCC)cc1
inactive: DU-145 prostate 108% | K-562 leukemia 112% | MALME-3M melanoma 101% | MDA-MB-231 breast 108% | RXF 393 renal 109% | SF-268 CNS 106% | SF-295 CNS 106% | SF-539 CNS 104% | UACC-257 melanoma 102% | M14 melanoma 99.7%

CCCCCCCCNC(=O)C(C)C
inactive: DU-145 prostate 105% | K-562 leukemia 108% | MALME-3M melanoma 106% | MDA-MB-231 breast 109% | RXF 393 renal 93% | SF-268 CNS 104% | SF-295 CNS 100% | SF-539 CNS 96.9% | UACC-257 melanoma 108% | M14 melanoma 95.5%

OCCNc1ccccc1
inactive: DU-145 prostate 103% | K-562 leukemia 104% | MALME-3M melanoma 102% | MDA-MB-231 breast 104% | RXF 393 renal 109% | SF-268 CNS 97.2% | SF-295 CNS 108% | SF-539 CNS 95.9% | UACC-257 melanoma 108% | M14 melanoma 97.8%

Oc1cc2ccccc2c(-c2c(O)c(O)cc3ccccc23)c1O
active: SF-295 CNS -48%
inactive: DU-145 prostate 47.3% | K-562 leukemia 43.8% | MALME-3M melanoma 75.4% | MDA-MB-231 breast 75.1% | RXF 393 renal 72.7% | SF-268 CNS 37.9% | SF-539 CNS 21.4% | UACC-257 melanoma 56.1% | M14 melanoma 25%

Clc1cccc(Cl)c1CSc1nc2ccccc2n2cccc12
inactive: DU-145 prostate 92.8% | K-562 leukemia 89% | MALME-3M melanoma 91.4% | MDA-MB-231 breast 98.2% | RXF 393 renal 97.6% | SF-268 CNS 96.9% | SF-295 CNS 98% | SF-539 CNS 102% | UACC-257 melanoma 95.6% | M14 melanoma 94.1%

CC(=O)Nc1ncc(S(=O)(=O)c2ccc([N+](=O)[O-])cc2)s1
inactive: DU-145 prostate 113% | K-562 leukemia 99.3% | MALME-3M melanoma 118% | MDA-MB-231 breast 123% | RXF 393 renal 115% | SF-268 CNS 100% | SF-295 CNS 112% | SF-539 CNS 113% | UACC-257 melanoma 104% | M14 melanoma 97.3%

CC1(C)CCC(C)(C)NC(=S)N1
inactive: DU-145 prostate 107% | K-562 leukemia 103% | MALME-3M melanoma 97.3% | MDA-MB-231 breast 111% | RXF 393 renal 112% | SF-268 CNS 105% | SF-295 CNS 102% | SF-539 CNS 105% | UACC-257 melanoma 113% | M14 melanoma 98.9%

Oc1cccc(CNC2CCCCC2)c1
inactive: DU-145 prostate 119% | K-562 leukemia 101% | MALME-3M melanoma 129% | MDA-MB-231 breast 102% | RXF 393 renal 114% | SF-268 CNS 103% | SF-295 CNS 120% | SF-539 CNS 106% | UACC-257 melanoma 119% | M14 melanoma 99.9%

CCN(CC)CCOC(=O)Nc1c(C(C)C)cccc1C(C)C
inactive: DU-145 prostate 116% | K-562 leukemia 99% | MALME-3M melanoma 98.2% | MDA-MB-231 breast 104% | RXF 393 renal 107% | SF-268 CNS 106% | SF-295 CNS 102% | SF-539 CNS 96.6% | UACC-257 melanoma 97.5% | M14 melanoma 107%

OCCc1ccc(Cl)cc1
inactive: DU-145 prostate 109% | K-562 leukemia 99.9% | MALME-3M melanoma 99.5% | MDA-MB-231 breast 96.9% | RXF 393 renal 112% | SF-268 CNS 99.9% | SF-295 CNS 94.9% | SF-539 CNS 93.9% | UACC-257 melanoma 86.6% | M14 melanoma 99.2%

C=C(C)COc1ccc(C(C)(C)C)cc1
inactive: DU-145 prostate 107% | K-562 leukemia 106% | MALME-3M melanoma 116% | MDA-MB-231 breast 102% | RXF 393 renal 99.5% | SF-268 CNS 99.8% | SF-295 CNS 101% | SF-539 CNS 102% | UACC-257 melanoma 82.6% | M14 melanoma 102%

CC(=O)/C(C)=N\OC(=O)Nc1ccccc1
inactive: DU-145 prostate 104% | K-562 leukemia 98.4% | MALME-3M melanoma 104% | MDA-MB-231 breast 99.3% | RXF 393 renal 125% | SF-268 CNS 101% | SF-295 CNS 101% | SF-539 CNS 95.3% | UACC-257 melanoma 98.7% | M14 melanoma 101%

CC(=O)N(C)N=Nc1ccc(C)cc1
inactive: DU-145 prostate 107% | K-562 leukemia 105% | MALME-3M melanoma 94.5% | MDA-MB-231 breast 102% | RXF 393 renal 122% | SF-268 CNS 91.3% | SF-295 CNS 101% | SF-539 CNS 101% | UACC-257 melanoma 101% | M14 melanoma 96.7%

CC1(c2ccccc2)CO1 (stereo not given)
inactive: DU-145 prostate 111% | K-562 leukemia 106% | MALME-3M melanoma 118% | MDA-MB-231 breast 108% | RXF 393 renal 120% | SF-268 CNS 107% | SF-295 CNS 110% | SF-539 CNS 102% | UACC-257 melanoma 102% | M14 melanoma 108%

CCC1CCC(C)NC1 (stereo not given)
inactive: DU-145 prostate 107% | K-562 leukemia 102% | MALME-3M melanoma 102% | MDA-MB-231 breast 120% | RXF 393 renal 107% | SF-268 CNS 102% | SF-295 CNS 92.1% | SF-539 CNS 99.7% | UACC-257 melanoma 96% | M14 melanoma 95.2%

Cc1ccc(OC(=O)c2ccccc2)cc1
inactive: DU-145 prostate 114% | K-562 leukemia 101% | MALME-3M melanoma 123% | MDA-MB-231 breast 126% | RXF 393 renal 107% | SF-268 CNS 108% | SF-295 CNS 117% | SF-539 CNS 106% | UACC-257 melanoma 94.3% | M14 melanoma 113%

Nc1ccn(C2OC(CO)C(O)C2F)c(=O)n1 (stereo not given)
inactive: DU-145 prostate 89.4% | K-562 leukemia 83.7% | MALME-3M melanoma 73% | MDA-MB-231 breast 89.2% | RXF 393 renal 100% | SF-268 CNS 86.3% | SF-295 CNS 98.6% | SF-539 CNS 92.2% | UACC-257 melanoma 95.1% | M14 melanoma 65.4%

O=[N+]([O-])c1ccc(-c2nc(N(CCO)CCO)c3ccccc3n2)o1
active: DU-145 prostate -22.8% | K-562 leukemia 4.2% | MALME-3M melanoma -74.5% | MDA-MB-231 breast -6.61% | RXF 393 renal -87.1% | SF-268 CNS -16.2% | SF-295 CNS -32.1% | SF-539 CNS -48.9% | UACC-257 melanoma -36.3% | M14 melanoma -90%

CCCCc1ccc2nc(NC(=O)OC)[nH]c2c1
active: DU-145 prostate -2.08% | K-562 leukemia -20.4% | SF-295 CNS -5.83% | SF-539 CNS -51.1% | M14 melanoma 8.08%
inactive: MALME-3M melanoma 48.1% | MDA-MB-231 breast 13% | RXF 393 renal 20.9% | SF-268 CNS 28.8% | UACC-257 melanoma 69%
